The source made the active and inactive calls. Unless noted, the rule behind the calls is not given here.
Assays:
[1] = resazurin metabolic signal in HepG2 cells – cell-based, resazurin fluorescence, 24 h, PK04 Diversity Set, profiling panel (AID 1172); details: HepG2 viability, higher = more signal
[2] = budding yeast growth changes without added modifier – OD600, strain BY4716, 24 h, basal condition, primary screen (AID 1173); details: S. cerevisiae BY4716 growth, OD600, 24 h; higher = more signal, called active from +8 up or from −8 down
[3] = viability profiling in MM1S myeloma cells – cell-based, resazurin fluorescence, basal, 24 h, PK04 Diversity Set, profiling panel (AID 1174); details: higher = more signal, called active from +8 up or from −8 down;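 note: MM1S multiple myeloma cell line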
[4] = biological target: Dihydroorotate dehydrogenase (quinone), mitochondrial (Plasmodium falciparum (isolate 3D7)) (UniProt Q08210); test: inhibition of P. falciparum DHODH – biochemical, C-terminal His tag, absorbance 600 nm, primary screen (AID 1175); details: PfDHODH enzyme, DCIP absorbance 600 nm; higher = more signal, called active from +8 up or from −8 down;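 note: recombinant parasite enzyme with a five histidine tag at its C terminus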
[5] = inhibition of PAO1 biofilm formation – strain PAO1, LB-PBS medium, absorbance 600 nm, primary screen (AID 1176); details: P. aeruginosa PAO1 growth/biofilm, A600, 12 h; higher = more signal
[6] = growth modulation of vineyard yeast isolate – strain RM11-1a, OD600, basal, 24 h, primary screen (AID 1177);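 note: cultures grown under basal conditions with no added stressor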; details: S. cerevisiae RM11-1a growth, OD600, 24 h; higher = more signal, called active from +8 up or from −8 down
[7] = growth of efflux-deficient E. coli DRC39 – strain DRC39, OD650, 24 h, E. coli filamentation inducers, primary screen (AID 1178);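 note: growth measured as culture turbidity by optical density at 650 nm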; details: E. coli DRC39 acrAB, higher = more signal, called active from +8 up or from −8 down
[8] = growth of efflux-deficient E. coli DRC39 – strain DRC39, OD650, 48 h, E. coli filamentation inducers, primary screen (AID 1179);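 note: screen aims at cell division blockers that make cells filament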; details: E. coli DRC39 delta-acrAB growth, higher = more signal, called active from +8 up or from −8 down
[9] = viability profiling in RPMI8226 myeloma cells – cell-based, resazurin fluorescence, basal, 24 h, PK04 Diversity Set, profiling panel (AID 1180); details: higher = more signal;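 note: RPMI8826 multiple myeloma cell line at 5000 cells per well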
[10] = biological target: E3 ubiquitin-protein ligase XIAP (Homo sapiens) (UniProt P98170); test: small molecules binding XIAP protein – biophysical, small-molecule microarray, fluorescence 635 nm, primary screen (AID 1181); details: higher = more signal;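 note: score merges 667 nm emission and signal to noise over triplicate slides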
[11] = test system: XIP peptide (Xip251-270) binding; test: XIP fragment 251-270 binding compounds – biochemical, small-molecule microarray, fluorescence 635/667 nm, 0.1 µg/mL protein, primary screen (AID 1182); details: fluorescent protein binding, 635 nm, higher = more signal, called active from +8 up or from −8 down
XIP peptide (Xip251-270) = test: compounds binding XIP fragment 251-270 – biochemical, small-molecule microarray, fluorescence 635/667 nm, 0.5 µg/mL protein, primary screen (AID 1183); details: fluorescence 635 nm, higher = more signal
[12] = blood-stage malaria parasite viability loss – strain 3D7, DAPI fluorescence, 100 nL, primary screen (AID 1184);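 note: parasites grown inside human red blood cells in medium with human serum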; details: P. falciparum 3D7 growth, 3 d, higher = more signal
[13] = biological target: Homeobox protein Hox-A13 (Mus musculus) (UniProt Q62424); test: disruptors of Hoxa13 oligonucleotide interaction – biochemical, fluorescence polarization, labeled oligonucleotide, primary screen (AID 1185); details: Hoxa13:DNA binding, 15 min, higher = more signal, called active from +8 up or from −8 down
[14] = blockers of DNA damage checkpoint Chk1 activation – imaging, HeLa, hydroxyurea, phospho-Chk1 antibody, percent positive cells, primary screen (AID 1186); details: hydroxyurea-induced phospho-Chk1 immunofluorescence imaging, higher = more signal
[15] = blockers of DNA damage checkpoint Chk1 activation – imaging, HeLa, hydroxyurea, phospho-Chk1 nuclear intensity, primary screen (AID 1187); details: hydroxyurea-induced phospho-Chk1 immunofluorescence imaging, higher = more signal

E3 ubiquitin-protein ligase XIAP (Homo sapiens), sequence (P98170 whole entry, looked up, the tested form may be a part): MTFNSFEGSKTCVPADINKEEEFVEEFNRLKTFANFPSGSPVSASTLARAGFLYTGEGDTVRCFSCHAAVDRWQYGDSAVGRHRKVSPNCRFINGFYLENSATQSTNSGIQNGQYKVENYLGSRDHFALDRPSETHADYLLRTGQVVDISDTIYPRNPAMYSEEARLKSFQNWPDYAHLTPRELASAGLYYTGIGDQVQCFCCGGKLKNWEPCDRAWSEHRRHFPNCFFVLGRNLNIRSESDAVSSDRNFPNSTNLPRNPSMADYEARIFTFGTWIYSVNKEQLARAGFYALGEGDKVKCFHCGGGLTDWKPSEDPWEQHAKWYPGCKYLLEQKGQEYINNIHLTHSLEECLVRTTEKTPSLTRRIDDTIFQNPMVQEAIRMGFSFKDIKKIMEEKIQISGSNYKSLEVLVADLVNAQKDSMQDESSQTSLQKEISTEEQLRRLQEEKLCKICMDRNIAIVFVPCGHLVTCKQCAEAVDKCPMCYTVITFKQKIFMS
Homeobox protein Hox-A13 (Mus musculus), sequence (Q62424 whole entry, looked up): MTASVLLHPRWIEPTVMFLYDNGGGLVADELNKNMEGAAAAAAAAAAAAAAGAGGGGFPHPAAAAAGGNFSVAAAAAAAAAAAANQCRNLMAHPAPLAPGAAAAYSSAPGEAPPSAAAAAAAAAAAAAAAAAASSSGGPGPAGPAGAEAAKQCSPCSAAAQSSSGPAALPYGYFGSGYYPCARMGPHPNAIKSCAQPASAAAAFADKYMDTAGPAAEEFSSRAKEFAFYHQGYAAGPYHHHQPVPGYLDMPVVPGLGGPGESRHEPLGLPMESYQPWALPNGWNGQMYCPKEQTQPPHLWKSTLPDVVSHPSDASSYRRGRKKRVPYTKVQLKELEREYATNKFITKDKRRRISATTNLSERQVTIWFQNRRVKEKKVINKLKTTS
Dihydroorotate dehydrogenase (quinone), mitochondrial (Plasmodium falciparum (isolate 3D7)), sequence (Q08210 whole entry, looked up): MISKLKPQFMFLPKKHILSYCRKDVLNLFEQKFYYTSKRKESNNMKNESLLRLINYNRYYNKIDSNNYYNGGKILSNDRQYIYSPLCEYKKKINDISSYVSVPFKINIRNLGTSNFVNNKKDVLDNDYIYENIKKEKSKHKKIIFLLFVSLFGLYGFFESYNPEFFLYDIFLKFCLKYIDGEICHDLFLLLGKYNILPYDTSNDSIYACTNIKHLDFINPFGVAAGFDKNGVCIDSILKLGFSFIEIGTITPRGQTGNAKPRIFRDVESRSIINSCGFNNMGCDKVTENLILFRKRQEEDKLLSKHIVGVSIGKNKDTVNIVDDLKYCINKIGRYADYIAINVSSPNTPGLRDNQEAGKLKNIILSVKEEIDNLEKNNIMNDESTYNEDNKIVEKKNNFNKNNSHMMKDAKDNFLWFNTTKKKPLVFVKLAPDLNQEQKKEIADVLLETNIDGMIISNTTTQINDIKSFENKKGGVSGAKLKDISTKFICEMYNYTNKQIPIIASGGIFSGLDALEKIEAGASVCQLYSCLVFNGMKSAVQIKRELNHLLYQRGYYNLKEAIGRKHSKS

Row | Compound | z-score [1] | z-score [2] | z-score [3] | composite z-score [4] | z-score [5] | z-score [6] | z-score [7] | z-score [8] | z-score [9] | composite z-score [10] | composite z-score [11] | composite z-score (XIP peptide (Xip251-270)) | z-score [12] | z-score [13] | z-score [14] | z-score [15]
1 | C=CCNC(=O)[C@@H]1[C@H]2C(=O)O[C@H](c3ccccc3)[C@H](c3ccccc3)N2[C@H](c2ccc(O)cc2)[C@@]12C(=O)N(C(=O)OCCOC)c1ccccc12 | 0.09 | 0.57 (inactive) | 0.177 (inactive) | -0.186 (inactive) | 0.817 (inactive) | 1.01 (inactive) | -0.233 (inactive) | -0.33 (inactive) | 0.209 | -0.17 | 2.55 (inactive) | 0.525 | -2.07 | -2.07 (inactive) | 0.209 (inactive) | 0.354 (inactive)
2 | COc1ccc([Si](C)(C)[C@@H]2[C@@H](CCn3cc([C@H](O)c4ccccc4)nn3)O[C@]3(C(=O)N(Cc4ccc(N5C(=O)c6cccc7cccc5c67)cc4)c4ccccc43)[C@H]2C)cc1 | -0.651 | -0.349 (inactive) | -1.66 (inactive) | -0.609 (inactive) | 0.65 (inactive) | -0.0915 (inactive) | 0.954 (inactive) | 0.453 (inactive) | -1.01 | -0.157 | 1.02 (inactive) | 0.182 | -2.8 | 0.474 (inactive) | -0.506 (inactive) | -0.524 (inactive)
3 | C=CC[C@@]1(C(=O)O)N=C(c2ccc(OCCCO)cc2)O[C@@H]1c1ccccc1N=[N+]=[N-] | 0.0725 | -0.769 (inactive) | -0.702 (inactive) | 0.535 (inactive) | 0.976 (inactive) | 0.15 (inactive) | 0.236 (inactive) | -0.154 (inactive) | -0.0493 | -0.0559 | 0.926 (inactive) | 0.823 | -0.814 | -6.19 (inactive) | 0.103 (inactive) | -0.0861 (inactive)
4 | O=C(CS)NCCCCCCNC(=O)[C@H]1C[C@H]2C(=O)N3CCC[C@H]3C(=O)N2[C@H]1c1cccc(OCCO)c1 | -0.162 | 0.232 (inactive) | -0.837 (inactive) | -0.15 (inactive) | 0.0499 (inactive) | -0.656 (inactive) | -0.34 (inactive) | -0.596 (inactive) | -0.953 | 0.104 | 0.517 (inactive) | 0.773 | -0.0979 | -3.15 (inactive) | -0.188 (inactive) | -0.318 (inactive)
